These molecules were tested against AMP-activated protein kinase, AMPK (Homo sapiens) (UniProt P54646+O43741+P54619+Q9UGJ0+Q9Y478+Q13131+Q9UGI9) (assay: AMP-dependent Kinase enzyme assay. An in vitro enzyme assay that detects ADP turnover that is directly proportional to AMPK activity. This uses naive AMPK that is activated during the assay with MK-8722). Settings: 30 µM.
Assay type: functional
Set-up: scale not given: direction of the effect not stated beside the values

How did the Percent Effect turn out when Cc1noc(CN(C)c2ccccc2)n1 was run?
Its Percent Effect is 5.44%.

CSc1ccc(NC(=O)Cn2cc(NC(C)=O)cn2)cc1 was tested. Which Percent Effect did it give?
The Percent Effect was -11.9%.

How did the Percent Effect turn out when CC(C)CN(Cc1ccccn1)Cc1ccccc1OCC(=O)O was run?
Its Percent Effect is -7.24%.

Which Percent Effect does the source give for CSc1ccc(OCCN2CCNC(=O)CC2)cc1 here?
Its Percent Effect is 9.33%.

How did the Percent Effect turn out when Cc1nc(CN(C)S(=O)(=O)c2ccccc2C(F)(F)F)no1 was run?
The Percent Effect was 4.4%.

Which Percent Effect does the source give for O=S(=O)(NCc1cn2ccccc2n1)N1CCOCC1 here?
The Percent Effect was 9.32%.

How did the Percent Effect turn out when CN1CC(C(=O)NCc2ccc(Br)cc2F)CC1=O (stereo not given) was run?
The Percent Effect was 8.64%.

COC(=O)C1CCN(C(=O)Cn2nc(C)nc2-c2ccccc2)CC1 was tested. Which Percent Effect did it give?
Its Percent Effect is -7.76%.

With CC(C)Oc1cccc(F)c1C(C(=O)O)N1CCCN(C)CC1 (stereo not given) as the molecule, how does the Percent Effect read?
Its Percent Effect is 3.49%.

With CN(C)Cc1ccc(C(=O)N2CCCC(COc3ccc(F)cc3)C2)o1 (stereo not given) as the molecule, how does the Percent Effect read?
Its Percent Effect is 7.84%.

Which Percent Effect does the source give for CCCN1CCC(NCc2cccc(CN3CCOC(C)C3)c2)CC1 (stereo not given) here?
Its Percent Effect is -4.13%.

For Cc1n[nH]c(C)c1CCNC(=O)Nc1ccc(S(C)(=O)=O)cc1, which Percent Effect is on record?
Its Percent Effect is 4.13%.

With CCN(Cc1cccc2c1OCCO2)C(=O)NC(C)(C)C as the molecule, how does the Percent Effect read?
The Percent Effect was -7.11%.

Which Percent Effect does the source give for O=C(CC1CCCC1)NCCS(=O)(=O)N1CCN(c2ccccn2)CC1 here?
Its Percent Effect is -2.11%.

CN(C)C(CNC(=O)OCC(F)(F)F)c1ccsc1 (stereo not given) was tested. Which Percent Effect did it give?
Its Percent Effect is -1.15%.

Which Percent Effect does the source give for O=S(=O)(Cc1nc(C2CC2)no1)c1ccccc1F here?
The Percent Effect was 1.42%.

For CCCc1nnc(N2CCN(C3CCCC3)CC2)o1, which Percent Effect is on record?
Its Percent Effect is 3.52%.

Which Percent Effect does the source give for COc1cccc(-c2nc(CNCCc3cccnc3)cs2)c1 here?
The Percent Effect was -3.62%.

Cc1ccc(O)c(C(=O)N2CCC3(CCCNC3)C2)c1 (stereo not given) was tested. Which Percent Effect did it give?
The Percent Effect was 11.1%.

With Cc1cc(CN(C)c2nc(-c3ccco3)nc3c2CCN(C)CC3)on1 as the molecule, how does the Percent Effect read?
The Percent Effect was 6.52%.

With Cc1ccc(NC(=O)NCCn2cnc(C)c(C)c2=O)cc1F as the molecule, how does the Percent Effect read?
The Percent Effect was 1.89%.

How did the Percent Effect turn out when CCc1ccccc1OCCN(C)C(=O)CCN1CCCO1 was run?
Its Percent Effect is -7.88%.

For CC(=O)Nc1ccc(Oc2cc(C)nc(C3CCNCC3)c2)cc1, which Percent Effect is on record?
Its Percent Effect is 0.11%.

CCC(CC)C(=O)N1CCC2(CC1)c1ccccc1[C@@H](OC)[C@@H]2O was tested. Which Percent Effect did it give?
Its Percent Effect is 14%.

With CC1COCCN1C(=O)Cc1cc(Cl)c2c(c1)OCCCO2 (stereo not given) as the molecule, how does the Percent Effect read?
Its Percent Effect is 7.18%.

How did the Percent Effect turn out when C[C@@H]1CN(Cc2nc(C(N)=O)no2)CC[C@@]1(O)C1CCOCC1 was run?
The Percent Effect was 5.22%.

How did the Percent Effect turn out when CCc1noc(C(C)N2CCCN(Cc3noc(C4CC4)n3)CC2)n1 (stereo not given) was run?
The Percent Effect was 0.0834%.

How did the Percent Effect turn out when COc1ncccc1C(=O)NCCn1cnc(C)cc1=O was run?
Its Percent Effect is -2.02%.

For CC(=O)NCCNC(=O)c1cc(COc2ccccc2)[nH]n1, which Percent Effect is on record?
The Percent Effect was 14.5%.

CC(C)c1cc(C(=O)NCC2CCCN(c3ncccn3)C2)n(C)n1 (stereo not given) was tested. Which Percent Effect did it give?
The Percent Effect was 5.97%.

Which Percent Effect does the source give for CCCN1CCC(CC(=O)NCc2cc(O)ncn2)CC1 here?
Its Percent Effect is -4.63%.

How did the Percent Effect turn out when O=C(Cn1ccc(-c2ccccc2)n1)N1CCN(C(=O)C2CC2)CC1 was run?
The Percent Effect was -3.88%.

With CC(C)c1nnc(NC(=O)Cc2csc(-c3nnc[nH]3)n2)s1 as the molecule, how does the Percent Effect read?
The Percent Effect was 6.49%.

How did the Percent Effect turn out when CC(NC(=O)C1CC1)C(=O)N(C)Cc1ccsc1 (stereo not given) was run?
The Percent Effect was -1.9%.

For COc1c(F)cc(-c2cccc3c2OC(CN)C3)cc1F (stereo not given), which Percent Effect is on record?
Its Percent Effect is -4.2%.

Which Percent Effect does the source give for CC(C)(C)NC(=O)CNc1ncccn1 here?
Its Percent Effect is 91.2%.

For Cc1nn(C)c2nc(N3CCCCC3c3nccs3)sc12 (stereo not given), which Percent Effect is on record?
Its Percent Effect is 5.6%.

For Cn1cccc1C(=O)NCc1ccnc(C2CCCOC2)n1 (stereo not given), which Percent Effect is on record?
Its Percent Effect is 6.83%.

With Cc1cnc2c(C(=O)N3CCCC(OCc4ccccn4)C3)cnn2c1 (stereo not given) as the molecule, how does the Percent Effect read?
Its Percent Effect is 4.92%.

Which Percent Effect does the source give for Cc1nc(CC(C)C)cc(C(=O)N2C[C@@H](N(C)C)[C@H](C(C)C)C2)n1 here?
Its Percent Effect is -4.31%.

Reference: ChEMBL document CHEMBL3988442, “University of Dundee, Small-Polar-MMV Screening Library” (2021)
